# Source: ChEMBL document CHEMBL1157539, “Thousands of chemical starting points for antimalarial lead identification” (Nature, 2010)
# Tests used:
# Type in all cases: functional
# Plasmodium falciparum [1] = assay: GSK_TCMDC: Inhibition of Plasmodium falciparum 3D7 in whole red blood cells, using parasite LDH activity as an index of growth. Test compounds present at 2uM
# Plasmodium falciparum [2] = assay: GSK_TCMDC: Inhibition of Plasmodium falciparum Dd2 in whole red blood cells, using parasite LDH activity as an index of growth. Test compounds present at 2uM
# HepG2 = assay: GSK_TCMDC: Percent inhibition of human HepG2 cell line. Test compounds present at 10uM.
Structure (SMILES),Inhibition (Plasmodium falciparum [1]),Inhibition (Plasmodium falciparum [2]),Inhibition (HepG2)
CCCCCCNC(=O)c1nn(CCN2CCC(N3CCCC3)CC2)cc1-c1ccc(Cl)c(Cl)c1,100%,33%,31%
Cc1ccccc1CCNC(=O)c1ccc(N2CCN(c3ccncc3)CC2)nc1.O=C(O)C(F)(F)F,95%,20%,10%
O=C(Cc1cccc(Cl)c1)Nc1cccc(-c2c[nH]c3nc(Nc4cccc(O)c4)ncc23)c1.O=C(O)C(F)(F)F,100%,74%,23%
CN(C)C1CCN(CC#Cc2cc3ncnc(Nc4ccc(OCc5cccc(F)c5)c(Cl)c4)c3s2)CC1,85%,5%,34%
O=C(Nc1ccc(-c2ccccc2)cc1)Nc1ccc2c(c1)CCNCC2.O=C(O)C(F)(F)F,97%,48%,41%
O=C(NC1CC1)c1ccc(N2CCOc3ccc(Cl)cc32)s1,94%,73%,8%
O=C(O)C(F)(F)F.c1cc(CNCCc2ccncc2)cc(-c2ccc(-c3nc4ccccc4[nH]3)cc2)c1,99%,97%,28%
Cc1cc(F)ccc1Nc1nc(N(C)c2ccccc2)c2cc(OCCCN(C)C)ccc2n1,100%,49%,31%
COc1ccc2nc3cc(Cl)ccc3c(Nc3ccc(Sc4ccc(Nc5c6ccc(Cl)cc6nc6ccc(OC)cc56)cc4)cc3)c2c1.Cl,92%,94%,1%
CS(=O)(=O)n1c(CN2CCN(c3ncc(C(F)(F)F)cc3Cl)CC2)nc2ccccc21,83%,59%,0%
CS(=O)(=O)c1ccc(-c2cnc(N)c(-c3cccc(CO)c3)c2)cc1,98%,51%,0%
Cc1cc(N)cc2nc(-c3ccc(N)cc3)[nH]c12,96%,75%,0%
Cc1ccc(NC(=O)c2ccc(CN3CCCN(Cc4cccc(O)c4)CC3)cc2)cc1F.O=C(O)C(F)(F)F,97%,31%,48%
Cc1c(Cl)cccc1S(=O)(=O)Nc1cccc(CCN2CCC(N3CCCCC3)CC2)c1,100%,82%,38%
O=C(NCc1cccc2ccccc12)C1CCCN(C(=O)c2ccc(O)c(-c3ccc(Cl)c(Cl)c3)c2)C1 (configuration not stated),92%,23%,1%
Cc1cccc2nc(-c3ccc(-c4cccc(CN5CCN(c6ccc(C#N)cn6)CC5)c4)s3)[nH]c12.O=C(O)C(F)(F)F,85%,8%,37%
c1cc(Nc2nccc(-c3cnn4ncccc34)n2)cc(-c2cnco2)c1,96%,83%,54%
O=C(c1cc(-c2cccs2)n[nH]1)N1CCN(S(=O)(=O)c2ccc(Cl)s2)CC1,84%,80%,20%
COc1ccc(-c2ncnc(C(F)(F)F)c2-c2ccc(Cl)cc2)c(O)c1,100%,22%,1%
CCC(=O)N[C@@H]1CN[C@@H](C#Cc2cc3c(Nc4ccc(OCc5cccc(F)c5)c(Cl)c4)ncnc3s2)C1,82%,0%,46%
CC(CCNc1c2ccccc2nc2ccccc12)N1CCN(C)CC1.Cl (configuration not stated),100%,0%,25%
Cc1cc(-c2cccc(CNC3CCN(C)CC3)c2)ccc1S(=O)(=O)NCCN1CCCC1.O=C(O)C(F)(F)F,100%,0%,18%
C=C(NC(=O)C1CCCCC1)C(=O)OC,93%,3%,15%
O=C(Nc1cccc(-c2ccc(-c3nc4ccccc4[nH]3)cc2)c1)Nc1ccc2c(c1)OCO2,90%,8%,20%
CCC(C)NC(=O)Nc1ccc(-c2cccc(-c3nc4ccccc4[nH]3)c2)cc1 (configuration not stated),94%,37%,41%
CN(C(=O)/C=C/c1cc(C(F)(F)F)ccc1F)C1CCN(CCCCCNC(=O)/C=C/c2ccc(Cl)c(Cl)c2)CC1,100%,68%,71%
OC(CNCc1ccccc1OCc1ccccc1)c1cc(Br)cs1 (configuration not stated),97%,88%,16%
Br.CCCc1cccc(OC)c1OCCCON1C(N)=NC(N)=NC1(C)C,94%,97%,65%
CCCC(C)C(=O)N1CCOC(COCc2cccc(C(F)(F)F)c2)(c2ccc(Cl)cc2)C1 (configuration not stated),97%,91%,2%
